Measured values reported in the supplement of paper PMC12297408.
Where a name gives a salt, the structure may show the parent alone. Unmarked numbers belong to inactive results.

What was measured:
[1] = system: Plasmodium falciparum NF54/iGP1_RE9H ulg8 stage V gametocytes; experiment: gametocyte viability (luciferase signal relative to DMSO control) (% of DMSO control); higher = less gametocytocidal activity, active = 50 or less; conditions: exposure time: 72 h
Description: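 Synchronous P. falciparum NF54/iGP1_RE9H ulg8 mature stage V gametocytes (day 12) were exposed to Cayman Epigenetics Screening Library compounds at 10 µM or 1 µM for 72 h at 37 °C. Viability was read as RE9H luciferase bioluminescence, normalised to DMSO plate controls (100%); 50 µM methylene blue was the positive control.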

[2] = system: Plasmodium falciparum NF54/iGP1_RE9H ulg8 stage V gametocytes; experiment: gametocyte viability (luciferase signal relative to DMSO control) (% of DMSO control); higher = less gametocytocidal activity, active = 50 or less; conditions: exposure time: 72 h; remark: listed apart in the source
Summary of the method: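 Compounds from 10 mM DMSO stocks were spotted at nanolitre scale into 96-well plates, and day-12 stage V NF54/iGP1_RE9Hulg8 gametocytes (~2.5% gametocytemia, 3% hematocrit; medium with 0.5% Albumax II) were added to reach 10 µM or 1 µM, one well per concentration. The plates were kept at 37 °C for 72 h. Luminescence was then read on an IVIS Lumina II after mixing 90 µl of culture with 10 µl D-luciferin (30 mg/ml). Viability values are relative to the plate's mean DMSO vehicle signal.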

Compound: COC(=O)c1ccc2c(c1)nc(NC(=O)c1ccccc1)n2CCCc1ccccc1
- gametocyte viability ([1]; concentration: 1 µM): 86.9
- gametocyte viability ([1]; concentration: 10 µM): 54.7

Compound: C/C(=N\NC(=O)c1cccc(S(=O)(=O)N2CCOCC2)c1)c1cc(Cl)ccc1O
- gametocyte viability ([1]; concentration: 1 µM): 89.1
- gametocyte viability ([1]; concentration: 10 µM): 85.8

Compound: CNCCN(C)Cc1c[nH]nc1-c1ccc(O[C@H]2C[C@H](OCCC3CCOCC3)C2)cc1
- gametocyte viability ([1]; concentration: 1 µM): 85.5
- gametocyte viability ([1]; concentration: 10 µM): 82.4

Compound: CCOC(=O)Nc1cc(-c2ccc(C)c(NS(C)(=O)=O)c2)nn2c(C)nnc12 [Bromosporine]
- gametocyte viability ([1]; concentration: 1 µM): 86.5
- gametocyte viability ([1]; concentration: 10 µM): 83.1

Compound: COc1cc2c(NC3CCN(C(C)C)CC3)nc(C3CCCCC3)nc2cc1OCCCN1CCCC1
- gametocyte viability ([1]; concentration: 1 µM): 77.7
- gametocyte viability ([1]; concentration: 10 µM): 15.4 (active)

Compound: Cc1ccc(NC2=CC(=O)c3sc(C)nc3C2=O)cc1 [Ryuvidine]
- gametocyte viability ([1]; concentration: 1 µM): 59.2
- gametocyte viability ([1]; concentration: 10 µM): 19.2 (active)

Compound: Nc1c(S(=O)(=O)c2ccccc2)c2nc3ccccc3nc2n1-c1ccc(F)cc1
- gametocyte viability ([1]; concentration: 1 µM): 66.8
- gametocyte viability ([1]; concentration: 10 µM): 56.6

Compound: CC(/C=C/C(=O)NO)=C\[C@@H](C)C(=O)c1ccc(N(C)C)cc1 [Trichostatin A]
- gametocyte viability ([1]; concentration: 1 µM): 53.7
- gametocyte viability ([1]; concentration: 10 µM): 35.4 (active)

Compound: C#CCC(CCCCCC)C(=O)O (configuration not stated) [2-hexyl-4-Pentynoic Acid]
- gametocyte viability ([1]; concentration: 1 µM): 89.2
- gametocyte viability ([1]; concentration: 10 µM): 95.4

Compound: Cc1ccc(-n2sc3ccccc3c2=O)cc1
- gametocyte viability ([1]; concentration: 1 µM): 90.8
- gametocyte viability ([1]; concentration: 10 µM): 59.8

Compound: CCCNNC(=O)c1ccc(CNC(=O)/C=C/c2ccccc2)cc1 [HDAC3 Inhibitor]
- gametocyte viability ([1]; concentration: 1 µM): 83.6
- gametocyte viability ([1]; concentration: 10 µM): 93.8

Compound: COc1ccccc1C(=O)Nc1cc2c(cc1N1CCCC1)n(C)c(=O)n2C
- gametocyte viability ([1]; concentration: 1 µM): 79.5
- gametocyte viability ([1]; concentration: 10 µM): 65.1

Compound: CCOC(=O)NCCCC(=O)NCCc1ccccc1
- gametocyte viability ([1]; concentration: 1 µM): 89.7
- gametocyte viability ([1]; concentration: 10 µM): 94.3

Compound: N=C(N)NC(=N)NCCc1ccccc1 [Phenformin hydrochloride]
- gametocyte viability ([2]; concentration: 1 µM): 99.9
- gametocyte viability ([2]; concentration: 10 µM): 111

Compound: C#Cc1cccc(Nc2ncnc3cc(OCCOC)c(OCCOC)cc23)c1 [Erlotinib HCl]
- gametocyte viability ([2]; concentration: 1 µM): 86.2
- gametocyte viability ([2]; concentration: 10 µM): 82.4

Compound: Cc1nc(N)sc1-c1ccnc(Nc2ccc(N3CCOCC3)cc2)n1
- gametocyte viability ([2]; concentration: 1 µM): 107
- gametocyte viability ([2]; concentration: 10 µM): 108

Compound: CN(C)Cc1cccc(N=C(c2ccccc2)c2c(O)[nH]c3cc(C(N)=O)ccc23)c1
- gametocyte viability ([2]; concentration: 1 µM): 109
- gametocyte viability ([2]; concentration: 10 µM): 122

Compound: CCCS(=O)(=O)Nc1ccc(F)c(C(=O)c2c[nH]c3ncc(Cl)cc23)c1F
- gametocyte viability ([2]; concentration: 1 µM): 102
- gametocyte viability ([2]; concentration: 10 µM): 107

Compound: NC(=O)c1ccc(N(C(N)=O)c2c(F)cccc2F)nc1-c1ccc(F)cc1F
- gametocyte viability ([2]; concentration: 1 µM): 99.2
- gametocyte viability ([2]; concentration: 10 µM): 103

Compound: Cn1cnc2nc(NCCO)nc(NCc3ccccc3)c21 [Iso-olomoucine]
- gametocyte viability ([2]; concentration: 1 µM): 95
- gametocyte viability ([2]; concentration: 10 µM): 102

Compound: COc1cc2ncnc(Nc3ccc(F)c(Cl)c3)c2cc1OCCCN1CCOCC1 [Gefitinib (Iressa)]
- gametocyte viability ([2]; concentration: 1 µM): 95.3
- gametocyte viability ([2]; concentration: 10 µM): 92.8

Compound: CC1(COc2ccc3c(c2)ncn3-c2ccc3cccc(N4CCC(N)CC4)c3n2)COC1
- gametocyte viability ([2]; concentration: 1 µM): 125
- gametocyte viability ([2]; concentration: 10 µM): 112

Compound: Cc1cnc(NC(=O)Nc2cc(Br)c(C)cc2OC[C@@H]2CNCCO2)cn1
- gametocyte viability ([2]; concentration: 1 µM): 102
- gametocyte viability ([2]; concentration: 10 µM): 113

Compound: Cn1cnc2c(F)c(Nc3ccc(Br)cc3Cl)c(C(=O)NOCCO)cc21 [AZD6244 (Selumetinib)]
- gametocyte viability ([2]; concentration: 1 µM): 102
- gametocyte viability ([2]; concentration: 10 µM): 105

Compound: O=C(NOC[C@H](O)CO)c1ccc(F)c(F)c1Nc1ccc(I)cc1F
- gametocyte viability ([2]; concentration: 1 µM): 114
- gametocyte viability ([2]; concentration: 10 µM): 110

Compound: Cc1csc(-c2nnc(Nc3ccc(Oc4ncccc4-c4ccnc(N)n4)cc3)c3ccccc23)c1
- gametocyte viability ([2]; concentration: 1 µM): 103
- gametocyte viability ([2]; concentration: 10 µM): 112

Compound: OCCn1cc(-c2ccc3c(c2)CC/C3=N\O)c(-c2ccncc2)n1
- gametocyte viability ([2]; concentration: 1 µM): 88.7
- gametocyte viability ([2]; concentration: 10 µM): 99.6

Compound: O=Nc1c(-c2c(O)[nH]c3ccccc23)[nH]c2ccccc12 [Indirubin-3'-monooxime]
- gametocyte viability ([2]; concentration: 1 µM): 90.1
- gametocyte viability ([2]; concentration: 10 µM): 86.8

Compound: O=C1NC(=O)/C(=C/c2ccc3nccc(-c4ccncc4)c3c2)S1
- gametocyte viability ([2]; concentration: 1 µM): 101
- gametocyte viability ([2]; concentration: 10 µM): 103

Compound: CCCCCCCCCCCCC/C=C/[C@@H](O)[C@@H](N)CO [D-erythro-Sphingosine]
- gametocyte viability ([2]; concentration: 1 µM): 113
- gametocyte viability ([2]; concentration: 10 µM): 119

Compound: Clc1ccc(C2(c3ccc(-c4cn[nH]c4)cc3)CCNCC2)cc1
- gametocyte viability ([2]; concentration: 1 µM): 112
- gametocyte viability ([2]; concentration: 10 µM): 76.9
